Measured values reported in PubChem BioAssay (EPA / NIEHS).
Activity calls are given as the source filed them. How the source made its calls: active means hit-call score of the fitted dose curve at least 0.9, where 1 is the maximum; inactive means score below 0.9.

Tests used:
[1] = ATG_CRE_CIS: Attagene CIS-FACTORIAL HepG2 Assay for human cAMP Responsive Element (CRE) binding protein 3 (AID 2282926); details: HepG2 CRE cis-reporter, Attagene multiplexed mRNA; actives raise or lower the signal
Outline: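 HepG2 cells transiently transfected with cis-element-driven multiple reporter transcription units; CRE reporter mRNA measured 24 h after dosing by RT-PCR, 6-FAM labelling, HpaI digestion and capillary electrophoresis. Bidirectional fit versus DMSO baseline.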

[2] = molecular target: CCAAT/enhancer-binding protein beta (Homo sapiens) (UniProt P17676); assay: ATG_C_EBP_CIS: Attagene CIS-FACTORIAL HepG2 Assay for human CCAAT/Enhancer Binding Protein (C/EBP) beta (AID 2282927); details: HepG2 Attagene cis-factorial transcription factor reporter; actives raise or lower the signal
Outline: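 Transiently transfected HepG2 (MRTU library, endogenous TF-driven promoters); 24 h dosing; total RNA → oligo(dT) RT → PCR → 6-FAM primer extension → HpaI digest → CE; fit bidirectionally vs DMSO.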

[3] = ATG_CMV_CIS: Attagene CIS-FACTORIAL HepG2 Assay for human CMV (Internal Marker) (AID 2282928); details: HepG2 CMV promoter reporter, transcription factor profiling; actives raise or lower the signal;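 further: endpoint acts as a background internal control marker rather than a target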
Outline: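 Endogenous transcription factor activity read in HepG2 via transfected cis-promoter reporter units. After 24 h dosing, reporter mRNA measured by RT-PCR/capillary electrophoresis; gain or loss of signal fit relative to DMSO.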

[4] = ATG_DR4_LXR_CIS: Attagene CIS-FACTORIAL HepG2 Assay for human Liver X Receptor (LXR), DR4 submotif (AID 2282929); details: HepG2 Attagene DR4 cis-reporter, mRNA transcription; actives raise or lower the signal
Outline: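 Readout: reporter transcript fluorescence after RT-PCR and capillary electrophoresis, fitted bidirectionally against DMSO controls. Human HepG2 liver cells carried transiently transfected multiplexed reporter constructs; endogenous transcription factor activity measured 24 h post-dosing.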

[5] = molecular target: Aryl hydrocarbon receptor (Homo sapiens) (UniProt P35869); assay: ATG_Ahr_CIS: Attagene CIS-FACTORIAL HepG2 Assay for human Aryl Hydrocarbon Receptor (Ahr) (AID 2282930); details: HepG2 AhR cis-factorial reporter transcription; actives raise or lower the signal
Outline: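 Read-out: reporter mRNA quantified by RT-PCR with fluorescent primer extension and capillary electrophoresis. Human HepG2 liver cells carried transfected cis-promoter reporter units and were exposed to chemical for 24 h; gain or loss fitted relative to DMSO.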

[6] = ATG_AP_1_CIS: Attagene CIS-FACTORIAL HepG2 Assay for human Activator Protein 1 (AP-1) (AID 2282931); details: HepG2 Attagene cis-factorial AP-1 reporter mRNA; actives raise or lower the signal
Outline: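 Reporter transcripts were measured 24 h after dosing by RT-PCR and capillary electrophoresis of fluorescent fragments. Cells: HepG2 carrying transfected cis-regulated reporter constructs reading endogenous factor activity. Gain or loss fitted against DMSO.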

[7] = ATG_AP_2_CIS: Attagene CIS-FACTORIAL HepG2 Assay for human Activator Protein 2 (AP-2) (AID 2282932); details: HepG2 AP-2 cis-reporter, Attagene transcription factor profiling; actives raise or lower the signal
Outline: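 HepG2 cells transiently transfected with cis-element reporter units and exposed for 24 h. Reporter mRNA measured by RT-PCR, FAM labelling, HpaI digestion and capillary electrophoresis. Changes in either direction fitted relative to DMSO.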

[8] = ATG_BRE_CIS: Attagene CIS-FACTORIAL HepG2 Assay for human Bone Morphogenetic Protein (BMP) Response Element (BRE) (AID 2282933); details: HepG2 BMP response element reporter, Attagene transcription factor profiling; actives raise or lower the signal
Outline: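 Gain- or loss-of-signal was derived by bidirectional fitting against DMSO controls. The signal came from reporter mRNA, measured by RT-PCR and capillary electrophoresis, in HepG2 cells transiently carrying multiple reporter units and dosed for 24 h.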

[9] = molecular target: Retinoic acid receptor alpha (Homo sapiens) (UniProt P10276); assay: ATG_DR5_RAR_CIS: Attagene CIS-FACTORIAL HepG2 Assay for human Retinoic Acid Receptor Alpha (RARE), DR5 submotif (AID 2282934); details: HepG2 Attagene cis-factorial RARE DR5 reporter, mRNA; actives raise or lower the signal
Outline: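 Read-out: DR5-driven reporter transcript measured by RT-PCR, 6-FAM primer extension, HpaI digest and capillary electrophoresis. Human HepG2 liver cells carry transiently transfected cis-element reporter constructs; dosing lasts 24 h. Gain or loss of signal fitted against DMSO baseline.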

[10] = molecular target: Transcription factor E2F1 (Homo sapiens) (UniProt Q01094); assay: ATG_E2F_CIS: Attagene CIS-FACTORIAL HepG2 Assay for human E2F Transcription Factor 1 (AID 2282935); details: HepG2 Attagene cis-reporter, E2F reporter RNA transcripts; actives raise or lower the signal
Outline: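 Endogenous E2F1 activity read through cis-promoter reporter units transfected into HepG2. After 24 h compound treatment, reporter mRNA measured by RT-PCR, HpaI digestion and capillary electrophoresis. Bidirectional fit versus DMSO.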

[11] = ATG_E_Box_CIS: Attagene CIS-FACTORIAL HepG2 Assay for human Enhancer Box (E-box) (AID 2282936); details: HepG2 E-box cis-reporter transcription, actives raise or lower the signal
Outline: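 HepG2 cells transiently transfected with multiplexed cis-element reporter units, dosed 24 h; reporter mRNA quantified by RT-PCR, 6-FAM labelling, HpaI digestion and capillary electrophoresis. E-box (USF1) signal fitted bidirectionally vs DMSO.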

[12] = ATG_M_61_CIS: Attagene CIS-FACTORIAL HepG2 Assay for M61 Transcription Factor (Internal Marker) (AID 2282937); details: HepG2 Attagene CIS-FACTORIAL M61 internal marker reporter; actives raise or lower the signal
Outline: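 Readout: fluorescent reporter mRNA fragments resolved by capillary electrophoresis after RT-PCR. Transiently transfected human HepG2 cells carried MRTU constructs reporting endogenous TF activity; 24 h chemical exposure; gain or loss of signal fitted relative to DMSO.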

[13] = ATG_EGR_CIS: Attagene CIS-FACTORIAL HepG2 Assay for human Early Growth Response 1 (EGR1) (AID 2282938); details: HepG2 Attagene CIS-FACTORIAL EGR reporter mRNA; actives raise or lower the signal
Outline: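 Read-out: fluorescent reporter-mRNA fragments resolved by capillary electrophoresis after RT-PCR, 24 h post-dose in transiently transfected HepG2. Endogenous transcription-factor activity reported via cis-element-regulated reporter units; gain or loss fitted relative to DMSO.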

[14] = ATG_M_19_CIS: Attagene CIS-FACTORIAL HepG2 Assay for M19 Transcription Factor (Internal Marker) (AID 2282939); details: HepG2 Attagene CIS-FACTORIAL M19 internal marker reporter; actives raise or lower the signal
Outline: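 Following a 24 h exposure, RNA from transfected HepG2 cells was reverse-transcribed, PCR-amplified with reporter-specific primers, end-labelled with 6-FAM and HpaI-digested before capillary separation. Values represent gain or loss versus DMSO.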

[15] = ATG_Ets_CIS: Attagene CIS-FACTORIAL HepG2 Assay for human Erythroblast Transformation Specific (ETS) (AID 2282941); details: HepG2 ETS cis-reporter transcription, actives raise or lower the signal
Outline: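 Steps: transfect HepG2 with multiple reporter units; treat compound 24 h; isolate RNA, DNase-treat, reverse-transcribe; PCR-amplify, label with 6-FAM, digest with HpaI; separate by capillary electrophoresis. Activity fitted both directions versus DMSO.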

[16] = molecular target: Hepatocyte nuclear factor 3-beta (Homo sapiens) (UniProt Q9Y261); assay: ATG_FoxA2_CIS: Attagene CIS-FACTORIAL HepG2 Assay for human Forkhead box A2 (FOXA2) (AID 2282942); details: HepG2 cis-reporter transcription factor activity, 24 h; actives raise or lower the signal
Outline: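 Readout: fluorescent reporter transcripts resolved by capillary electrophoresis after RT-PCR. Transiently transfected HepG2, 24 h compound exposure, endogenous TF activity at cis promoter elements. Gain or loss of signal fitted relative to DMSO.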

[17] = ATG_FoxO_CIS: Attagene CIS-FACTORIAL HepG2 Assay for human Forkhead box O (FoxO) (AID 2282943); details: HepG2 Attagene cis-reporter, FoxO element, mRNA; actives raise or lower the signal
Outline: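 Read-out: fluorescence of 6-FAM-labelled reporter cDNA fragments resolved by capillary electrophoresis. Transiently transfected HepG2 cells were dosed for 24 h; activity fitted in both directions relative to DMSO controls.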

[18] = ATG_GATA_CIS: Attagene CIS-FACTORIAL HepG2 Assay for human GATA Binding Protein (AID 2282944); details: HepG2 GATA cis-element reporter, Attagene multiplex mRNA; actives raise or lower the signal
Outline: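 DMSO serves as negative control and baseline for bidirectional fitting of reporter mRNA changes. HepG2 cells bearing transiently transfected cis-promoter reporters were exposed 24 h; transcripts detected via RT-PCR and capillary electrophoresis.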

[19] = ATG_GLI_CIS: Attagene CIS-FACTORIAL HepG2 Assay for human Zinc Finger Protein GLI1 (AID 2282945); details: HepG2, Attagene cis-factorial reporter mRNA, GLI element; actives raise or lower the signal
Outline: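 Transiently transfected HepG2 cells report endogenous transcription factor activity via cis-element-driven reporter units. After 24 h compound exposure, reporter mRNA was measured by RT-PCR with capillary electrophoresis; bidirectional fitting against DMSO baseline.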

[20] = ATG_ERE_CIS: Attagene CIS-FACTORIAL HepG2 Assay for Estrogen Response Element (ERE) (AID 2282940); details: HepG2 ERE cis-reporter, Attagene RNA transcript; actives raise or lower the signal
Outline: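 HepG2, transient cis-reporter units, 24 h exposure. RNA isolated, oligo(dT) RT, reporter-specific PCR, FAM extension, HpaI cut, CE detection. Gain/loss-of-signal vs DMSO.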

Measured: AC50

CCAAT/enhancer-binding protein beta (Homo sapiens), sequence (P17676 whole entry, looked up): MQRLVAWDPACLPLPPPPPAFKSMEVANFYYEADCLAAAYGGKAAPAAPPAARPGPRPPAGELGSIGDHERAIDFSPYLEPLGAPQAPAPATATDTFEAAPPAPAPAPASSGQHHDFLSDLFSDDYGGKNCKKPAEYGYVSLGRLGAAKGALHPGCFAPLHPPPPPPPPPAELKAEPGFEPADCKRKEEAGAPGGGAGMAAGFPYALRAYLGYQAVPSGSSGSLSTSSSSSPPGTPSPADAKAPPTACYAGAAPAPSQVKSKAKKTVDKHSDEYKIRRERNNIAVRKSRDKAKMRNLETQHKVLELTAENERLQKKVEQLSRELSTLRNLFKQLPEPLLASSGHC
Retinoic acid receptor alpha (Homo sapiens), sequence (P10276 whole entry, looked up): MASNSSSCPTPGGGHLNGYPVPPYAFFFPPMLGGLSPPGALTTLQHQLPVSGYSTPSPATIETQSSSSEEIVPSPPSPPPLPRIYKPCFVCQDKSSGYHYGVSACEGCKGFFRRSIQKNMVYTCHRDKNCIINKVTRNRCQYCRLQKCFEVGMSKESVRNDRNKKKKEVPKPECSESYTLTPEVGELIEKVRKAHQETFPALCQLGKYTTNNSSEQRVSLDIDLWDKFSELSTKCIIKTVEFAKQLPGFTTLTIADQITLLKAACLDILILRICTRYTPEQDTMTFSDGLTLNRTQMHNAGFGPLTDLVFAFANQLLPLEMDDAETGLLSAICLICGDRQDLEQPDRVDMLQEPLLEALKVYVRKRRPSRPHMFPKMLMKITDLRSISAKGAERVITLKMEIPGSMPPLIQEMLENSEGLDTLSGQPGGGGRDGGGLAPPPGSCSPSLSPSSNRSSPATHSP
Aryl hydrocarbon receptor (Homo sapiens), sequence (P35869 whole entry, looked up): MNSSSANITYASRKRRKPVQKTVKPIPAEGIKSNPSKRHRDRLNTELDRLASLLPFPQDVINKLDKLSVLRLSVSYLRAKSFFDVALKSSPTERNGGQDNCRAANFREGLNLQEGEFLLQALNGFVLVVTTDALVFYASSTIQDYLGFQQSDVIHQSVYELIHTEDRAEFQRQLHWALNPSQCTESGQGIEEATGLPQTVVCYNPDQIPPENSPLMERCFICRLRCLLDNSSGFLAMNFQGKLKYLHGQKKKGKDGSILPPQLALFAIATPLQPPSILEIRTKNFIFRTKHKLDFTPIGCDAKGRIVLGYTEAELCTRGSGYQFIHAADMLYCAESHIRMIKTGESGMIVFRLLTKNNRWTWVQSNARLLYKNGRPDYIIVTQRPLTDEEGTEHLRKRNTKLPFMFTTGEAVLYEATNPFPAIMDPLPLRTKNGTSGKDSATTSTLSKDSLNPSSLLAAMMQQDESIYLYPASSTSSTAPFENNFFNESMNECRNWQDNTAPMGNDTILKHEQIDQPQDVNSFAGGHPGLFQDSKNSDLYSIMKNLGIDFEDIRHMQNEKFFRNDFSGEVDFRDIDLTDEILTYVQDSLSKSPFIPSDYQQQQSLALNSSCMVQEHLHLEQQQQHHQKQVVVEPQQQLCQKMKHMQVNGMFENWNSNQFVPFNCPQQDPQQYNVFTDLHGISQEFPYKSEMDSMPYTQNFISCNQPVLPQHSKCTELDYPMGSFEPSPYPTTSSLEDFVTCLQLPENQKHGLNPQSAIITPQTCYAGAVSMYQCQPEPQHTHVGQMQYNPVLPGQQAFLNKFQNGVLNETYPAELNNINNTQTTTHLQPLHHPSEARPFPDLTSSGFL
Hepatocyte nuclear factor 3-beta (Homo sapiens), sequence (Q9Y261 whole entry, looked up): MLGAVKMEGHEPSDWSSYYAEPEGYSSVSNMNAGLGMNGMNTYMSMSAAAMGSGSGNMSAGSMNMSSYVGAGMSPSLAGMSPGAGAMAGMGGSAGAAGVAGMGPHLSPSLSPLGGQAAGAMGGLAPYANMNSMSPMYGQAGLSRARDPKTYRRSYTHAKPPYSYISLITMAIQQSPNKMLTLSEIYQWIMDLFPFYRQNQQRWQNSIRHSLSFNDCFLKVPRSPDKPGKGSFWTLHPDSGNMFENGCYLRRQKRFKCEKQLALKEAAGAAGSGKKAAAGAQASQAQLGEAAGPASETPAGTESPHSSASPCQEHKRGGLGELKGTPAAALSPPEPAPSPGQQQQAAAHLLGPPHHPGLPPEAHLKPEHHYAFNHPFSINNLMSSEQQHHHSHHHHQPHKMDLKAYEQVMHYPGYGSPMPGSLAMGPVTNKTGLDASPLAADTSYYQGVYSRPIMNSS
Transcription factor E2F1 (Homo sapiens), sequence (Q01094 whole entry, looked up): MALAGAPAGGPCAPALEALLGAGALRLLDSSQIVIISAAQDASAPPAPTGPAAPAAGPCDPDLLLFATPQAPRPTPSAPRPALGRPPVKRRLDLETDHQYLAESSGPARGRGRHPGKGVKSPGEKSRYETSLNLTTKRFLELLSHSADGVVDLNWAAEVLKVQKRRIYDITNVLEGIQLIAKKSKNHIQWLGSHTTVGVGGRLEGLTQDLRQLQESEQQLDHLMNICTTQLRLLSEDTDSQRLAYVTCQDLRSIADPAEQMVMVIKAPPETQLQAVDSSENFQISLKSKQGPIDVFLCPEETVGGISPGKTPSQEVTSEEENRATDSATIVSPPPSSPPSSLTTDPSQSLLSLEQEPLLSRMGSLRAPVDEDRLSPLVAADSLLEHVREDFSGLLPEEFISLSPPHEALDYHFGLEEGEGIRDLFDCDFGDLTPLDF

CCCC(=O)OC(C)(C)Cc1ccccc1
inactive: [1] | [2] | [3] | [4] | [6] | [7] | [8] | [9] | [10] | [11] | [12] | [13] | [14] | [15] | [16] | [17] | [18] | [19]
active: [5] 72.8 µM

CN(C)c1ccncc1
inactive: [1] | [2] | [3] | [4] | [5] | [6] | [7] | [8] | [9] | [10] | [11] | [12] | [13] | [14] | [20] | [15] | [17] | [18] | [19]

O=Cc1ccccc1S(=O)(=O)O
inactive: [1] | [2] | [3] | [4] | [5] | [6] | [7] | [8] | [9] | [10] | [11] | [12] | [13] | [14] | [15] | [16] | [17] | [18] | [19]

Brc1ccc(Br)c(Br)c1
inactive: [1] | [2] | [3] | [4] | [5] | [6] | [7] | [8] | [9] | [10] | [11] | [12] | [13] | [14] | [20] | [15] | [16] | [17] | [18] | [19]

O=C(Nc1ccc2c(O)c(N=Nc3ccc(N=Nc4ccc(S(=O)(=O)O)cc4)cc3)c(S(=O)(=O)O)cc2c1)c1ccccc1
inactive: [1] | [2] | [3] | [4] | [5] | [6] | [7] | [9] | [10] | [11] | [12] | [13] | [14] | [20] | [15] | [16] | [17] | [18] | [19]
active: [8] 66.8 µM

O=C(Nc1ccc([N+](=O)[O-])cc1)Nc1ccc([N+](=O)[O-])cc1 (tested in a mixture with another compound)
inactive: [1] | [2] | [3] | [4] | [6] | [7] | [8] | [9] | [10] | [11] | [12] | [13] | [14] | [15] | [16] | [17] | [18] | [19]
active: [5] 35.1 µM

CC(C)NCC(O)COc1ccc(CC(N)=O)cc1 (stereo unspecified)
inactive: [1] | [2] | [3] | [4] | [5] | [6] | [7] | [8] | [9] | [10] | [11] | [12] | [13] | [14] | [20] | [15] | [16] | [17] | [18] | [19]
